Inconclusive results are not listed. Where a call stands in place of a potency, no number is given. Active and inactive are the calls of the source. Calls come from the whole dose curve; as a rule, active = well fitted inhibition curve with a large enough effect; inconclusive = small, poorly fitted or top-dose-only effect; inactive = no such curve, though single readings can be large or run the other way. Square brackets hold non-standard residues; d marks the D form. Peptide text beside a SMILES is read from it. Hyp = O=C(O)[CH]1C[CH](O)CN1; Phe(ol) = N[CH](CO)Cc1ccccc1; Iva = CC[C](C)(N)C(=O)O; Aib = CC(C)(N)C(=O)O

The target in the assay is Retinaldehyde dehydrogenase 3 (Homo sapiens) (UniProt P47895). Put plainly: qHTS for Inhibitors of the Aldehyde Dehydrogenase Family (ALDH1A3) Primary screen (AID 2061315). Conditions: ALDH inhibition qHTS; series mostly up to 56 µM.
Regarding `COc1cc(O)cc(C)c1C(=O)O[C@@H]1[C@H](O)[C@@H](CO)O[C@H]1n1ccc(=O)[nH]c1=O`, the Potency entry was “inactive”.
Same read-out and setting: the result for `C=CC(C)(O)CC/C=C(\C)C(=O)O[C@@H]1[C@@H](O)[C@H](OC(C)(C=C)CC/C=C(\C)C(=O)O[C@@H]2O[C@H](CO)[C@@H](O)[C@H](O)[C@H]2O)O[C@H](CO)[C@H]1OC(=O)/C(C)=C/CCC(C)(O)C=C` (stereo not given in full) reads “inactive”.
As to `CCC(C)(NC(=O)C(CCC(N)=O)NC(=O)C1CC(O)CN1C(=O)C(C)(C)NC(=O)C(C)(C)NC(=O)C(CC(C)C)NC(=O)CNC(=O)C(NC(=O)C(C)(C)NC(=O)C(C)(C)NC(=O)C(C)(C)NC(=O)C(Cc1ccccc1)NC(C)=O)C(C)C)C(=O)N1CC(O)CC1C(=O)NC(C)(C)C(=O)NC(CO)Cc1ccccc1` (stereo not given) (Ac-F[Aib][Aib][Aib]VGL[Aib][Aib][Hyp]Q[Iva][Hyp][Aib][Phe(ol)]; configuration not given here), the activity change, negative = inhibition is 11.2% [at 11.2 µM] (inactive).
As to `O=C(N/N=C/c1ccc(O)c(O)c1)c1cc2ccccc2cc1O`, the Potency result was “inactive”.
Same read-out and setting: the result for `COC(=O)C1C(O)CCC2CN3CCc4c([nH]c5ccccc45)C3CC21` (stereo not given) reads “inactive”; that for `C[C@@H]1O[C@@H](O[C@H]2[C@H](O[C@H]3[C@H](O[C@H]4CC[C@@]5(CO)C(CC[C@]6(C)C5CC=C5C7CC(C)(C)C[C@@H](O)[C@]7(C)CC[C@]56C)C4(C)C)O[C@H](C(=O)O)[C@@H](O)[C@@H]3O)OC[C@@H](O)[C@@H]2O)[C@H](O)[C@H](O)[C@H]1O` (stereo not given in full), “inactive”.
Still for that read-out and setting: the result for `COc1c2c(c(C)c3c1C(=O)OC3)OC1(C)CC(O)C34OC(O)(CCC3(C)C1C2)OC4(C)C` (stereo not given) reads “inactive”; that for `O=C(Nc1ccccc1C(=O)Nc1ccc(CCO)cc1)c1ccc([N+](=O)[O-])cc1`, “inactive”.
On the same count and under the same terms, with `CCNc1nc(Nc2cc(F)c(C(=O)N3CCOCC3)cc2OC)ncc1C(F)(F)F` the entry was “inactive”.
For `Fc1ccc(N2CCCCC2)c(NC(=S)c2ccncc2)c1`, the Potency entry was “inactive”.
For `CCCC(CCC)C(=O)NCc1ccc2c(cnn2-c2ccccc2OC)c1`, the Potency entry is “inactive”.
The same measure, in the same setting: with `O=C1NC(Cc2ccccc2)C(=O)N2CCCC12` (stereo not given) the entry was “inactive”; with `CC(C)c1ccc2c(c1)[C@H](O)CC1[C@@](C)(C(=O)O)CCC[C@]21C` (stereo not given in full), “inactive”; with `CC(C)CC(=O)OC[C@H]1O[C@@](COC(=O)CC(C)C)(O[C@H]2O[C@H](CO)[C@@H](O)[C@H](O)[C@H]2O)[C@@H](OC(=O)CC(C)C)[C@@H]1OC(=O)CC(C)C`, “inactive”.
On the same count and under the same terms, with `C=C(C)C(C)C1OC23CC4(CO2)C(CCC2C5(C)CCC(OC6OCC(O)C(OC7OC(CO)C(O)C(OC8OCC(O)C(O)C8O)C7O)C6OC6OC(CO)C(O)C6O)C(C)(C)C5CCC24C)C3C(C)(O)C1OC(C)=O` (stereo not given) the entry was “inactive”; with `Nc1nc(-n2cc(C(=O)O)c(=O)c3cc(F)c(N4CC(O)C4)c(Cl)c32)c(F)cc1F`, “inactive”.
As for `Nc1c(S(=O)(=O)c2ccccc2)c2nc3ccccc3nc2n1-c1ccc(F)cc1`, the Potency entry is “inactive”.
The same measure, in the same setting: with `COc1cccc(C)c1C(=O)O[C@@H]1C[C@H](O[C@H]2[C@H](O)C[C@H](O[C@@H]3CCC[C@H]4[C@H]3C=C[C@@H]3CCCC/C=C/[C@H]5C=C(C(=O)O)[C@@H](C)C[C@@]56OC(=O)C(=C6O)OC(=O)[C@@]34C)O[C@@H]2C)O[C@H](C)[C@H]1O` the entry was “inactive”; with `Cc1nc(NC(=O)N2CCC[C@H]2C(N)=O)sc1-c1ccnc(C(C)(C)C(F)(F)F)c1`, “inactive”; with `CCC[C@@H]1O[C@@H]2C[C@H]3[C@@H]4CCC5=CC(=O)C=C[C@]5(C)[C@H]4[C@@H](O)C[C@]3(C)[C@]2(C(=O)CO)O1`, “inactive”.
Still for that read-out and setting: the result for `CC(=O)C12OC(C)(C)OC1CC1C3CCC4=CC(=O)C=CC4(C)C3(F)C(O)CC12C` (stereo not given) reads “inactive”.
The same measure, in the same setting: the result for `CC1(C)CC[C@]2(C(=O)O[C@@H]3O[C@H](CO)[C@@H](O)[C@H](O)[C@H]3O)CC[C@]3(C)C(=CCC4[C@@]5(C)CC[C@H](O[C@@H]6O[C@H](C(=O)O)[C@@H](O)[C@H](O)[C@H]6O)C(C)(C)C5CC[C@]43C)C2C1` (stereo not given in full) reads “inactive”; that for `C=C(C)C1CC[C@]2(C(=O)O)CC[C@]3(C(=O)O)[C@H](CCC4[C@@]5(C)CC[C@H](O)C(C)(C)C5CC[C@]43C)C12` (stereo not given in full), “inactive”.
Regarding `C=C1CCC[C@]2(C)CC[C@@](O)(C(=C)C(=O)O)C[C@@H]12`, the Potency result is “inactive”.
On the same count and under the same terms, with `CC(C)c1ccc2c(c1)C(=O)CC1C(C)(C(=O)O)CCCC21C` (stereo not given) the entry was “inactive”.
For `CC(=O)N[C@@H](CCCCN)C(=O)N(C)[C@@H](CC(C)C)C(=O)N[C@H](C(=O)N(C)[C@@H](Cc1ccccc1)C(=O)N[C@H](Cc1ccccc1)C(N)=O)C(C)C`, the activity change, negative = inhibition was 0.0688% [at 5.59 µM] (inactive).
For the compound `Cn1cc(-c2ccc3nnc(Sc4ccc5nn(C)cc5c4)n3n2)cn1`, the Potency entry was “inactive”.
On to `O=C(OCC12OC1C=CC(OC(=O)c1ccccc1)C2O)c1ccccc1` (stereo not given), for which the Potency result is “inactive”.
The same measure, in the same setting: the result for `CCCCC1CCC(c2nc(-c3ccncc3)no2)CC1` (stereo not given) reads “inactive”; that for `CC(=O)O[C@@H]1CC[C@@]2(C)[C@H](CC[C@@H]3[C@@H]2C[C@H](OC(C)=O)[C@]2(C)[C@@H](C(C)=O)CC[C@@H]32)C1`, “inactive”.
For `C/C=C/C=C/C=C/C(=O)N(C)C(C(=O)NC(C)C(=O)N1CCCC1C(N)=O)C(C)C` (stereo not given), the Potency result was “inactive”.
The same measure, in the same setting: with `C=C1C(=O)O[C@@H]2/C=C(\C)CC/C=C(\C)CC[C@@H]12` the entry was “inactive”.
The same measure, in the same setting: with `COc1cc(C(O)C(CO)Oc2ccc(CCCO[C@@H]3O[C@@H](C)[C@H](O)[C@@H](O)[C@H]3O)cc2OC)ccc1O` (stereo not given in full) the entry was “inactive”; with `CC1(C)CC[C@]2(C(=O)O)[C@H](O)C[C@]3(C)C(=CCC4[C@@]5(C)CC[C@H](O[C@@H]6O[C@H](CO[C@@H]7OC[C@H](O)[C@H](O)[C@H]7O[C@@H]7OC[C@@H](O)[C@H](O)[C@H]7O)[C@@H](O)[C@H](O)[C@H]6O[C@@H]6O[C@H](CO)[C@@H](O)[C@H](O)[C@H]6O)C(C)(C)C5CC[C@]43C)[C@@H]2C1` (stereo not given in full), “inactive”.
On the same count and under the same terms, with `CC1(C)CCC2(C(=O)OC3OC(CO)C(O)C(O)C3O)CCC3(C)C(=CCC4C5(C)CCC(OC6OC(C(=O)O)C(OC7OC(CO)C(O)C(O)C7O)C(OC7OC(CO)C(O)C(O)C7O)C6O)C(C)(C)C5CCC43C)C2C1` (stereo not given) the entry was “inactive”; with `C=C1C(=O)OC2CC(C)C(CCC(C)=O)=CCC12` (stereo not given), “inactive”.
In the case of `Fc1ccc(-c2c3cccc(C(F)(F)F)c3nn2Cc2ccc(F)cc2Cl)cc1`, the Potency entry is “inactive”.
For `CC(=O)O[C@@H]1[C@@H](O)[C@H](C)O[C@@H](O[C@H]2[C@@H]3C=CO[C@@H](O[C@@H]4O[C@H](CO)[C@@H](O)[C@H](O)[C@H]4OC(C)=O)[C@@H]3[C@@]3(CO)O[C@@H]23)[C@@H]1OC(=O)/C=C/c1ccc(O)cc1`, the Potency entry was “inactive”.
Same read-out and setting: the result for `C=C1C(O)CC2C(C(=O)O)=COC(O[C@@H]3O[C@H](COC(=O)c4ccc(O)cc4)[C@@H](O)[C@H](O)[C@H]3O)C12` (stereo not given in full) reads “inactive”; that for `C=C[C@@]12COC(=O)C(=C)[C@@H]1[C@@H](O)[C@H](C(=C)C(=O)OC)[C@@H](O)C2`, “inactive”.

(Values after PubChem BioAssay (NCATS).)
